# Measurements published in PubChem BioAssay (NCATS).
# Inconclusive results are not listed. A number with no mark means an inactive call. Active and inactive are the calls of the source. The call rests on the fitted dose curve; in most records, active means well fitted inhibition curve with a large enough effect; inconclusive means small, poorly fitted or top-dose-only effect; inactive means flat fitted curve, though single readings scatter.
# Tests used:
# [1] = tested on: HEK293; assay: Cytotoxic Profiling of Annotated Libraries Using Quantitative High-Throughput Screening (AID 1296008); settings: Five cell lines viability, CellTiter-Glo ATP luminescence, 48-72 h; max response: hits give low values; on max response: on the % scale 0 is the no-effect control and ±100 the full control effect
# Summary of the method: (§1)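 Cells exposed to compounds for 48 or 72 hr at 37 degrees Celsius. Viability read as ATP-coupled luminescence with CellTiter-Glo after 10 min at room temperature.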
# [2] = tested on: KB-3-1; assay: as above; settings: Five cell lines viability, CellTiter-Glo ATP luminescence, 48-72 h; max response: hits give low values
# Summary of the method: as §1
# [3] = tested on: NIH3T3; assay: as above; settings: Five cell lines viability, CellTiter-Glo ATP luminescence, 48-72 h; max response: hits give low values
# Summary of the method: as §1
# [4] = tested on: HEK293T; assay: qHTS assay to identify novel small-molecules to repurpose for Merkel cell carcinoma treatment (AID 1296009); settings: MCC and control cell lines, CellTiter-Glo viability, 72 h; at 44.8 µM (top of the series) unless noted
# Summary of the method: (§2)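 Dose-response viability screen; 72 hr exposure at 37 degree celsius; CellTiter-Glo added, 10 min room temperature, luminescence read; RLUs scaled between no-cell and DMSO wells.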
# [5] = tested on: HACAT; assay: as above; settings: MCC and control cell lines, CellTiter-Glo viability, 72 h; series mostly up to 44.8 µM
# Summary of the method: as §2
# [6] = tested on: HaCat; assay: Cytotoxic Profiling of Annotated Libraries Using Quantitative High-Throughput Screening (AID 1296008); settings: Five cell lines viability, CellTiter-Glo ATP luminescence, 48-72 h; max response: hits give low values; on max response: on the % scale 0 is the no-effect control and ±100 the full control effect
# Summary of the method: as §1
# Further: nearly all actives have a fitted effect of over 60% in size.
# Potency means the concentration at half of the fitted maximal effect.
compound,measurement,setting,value
CC(=O)C=C=C1C(C)(C)CC(O[C@@H]2O[C@H](CO)[C@@H](O)[C@H](O)[C@H]2O)CC1(C)O (stereo not given in full),outcome,[1],inactive
same,max response,[2],0.592%
same,max response,[3],4.66%
same,outcome,[4],inactive
O=C(Nc1ccc(S(=O)(=O)C(F)(F)F)cc1)C1=CCN(c2ncccc2C(F)(F)F)CC1,Potency,[1],8.2 µM (active)
same,Potency,[2],23.1 µM (active)
same,Potency,[3],16.4 µM (active)
C[C@H](Nc1ncnc2nc[nH]c12)c1cc2ccc(F)cc2nc1-c1ccccn1,outcome,[1],inactive
same,outcome,[2],inactive
same,max response,[3],-0.749%
same,outcome,[4],inactive
Nc1nc(-n2cc(C(=O)O)c(=O)c3cc(F)c(N4CC(O)C4)c(Cl)c32)c(F)cc1F,outcome,[1],inactive
same,max response,[2],-18.7%
same,max response,[3],2.73%
same,outcome,[4],inactive
CN(C)CCn1cc(S(=O)(=O)c2cccc(F)c2)c2cccnc21,outcome,[1],inactive
same,max response,[2],1.25%
same,max response,[3],-4.92%
same,outcome,[4],inactive
C=C[C@H]1C(O[C@@H]2O[C@H](CO)[C@@H](O)[C@H](O)[C@H]2O)OC=C2C(=O)N3CCc4c([nH]c5ccccc45)C3CC21 (stereo not given in full),outcome,[1],inactive
same,outcome,[2],inactive
same,max response,[3],2.27%
same,outcome,[4],inactive [at 17.4 µM]
O=C(O)c1ccccc1NC(=O)N1CCC(c2ccccc2C(F)(F)F)CC1,outcome,[1],inactive
same,max response,[2],-2.67%
same,outcome,[3],inactive
same,outcome,[4],inactive
Cc1cc(=O)oc2c(C=O)c(O)ccc12,outcome,[1],inactive
same,outcome,[2],inactive
same,max response,[3],-0.325%
same,outcome,[4],inactive
C[C@]12C[C@@H](O)[C@@H]3C[C@@]1(O[C@@H]1O[C@H](CO)[C@@H](O)[C@H](O)[C@H]1O)[C@]3(COC(=O)c1ccccc1)C(=O)O2,outcome,[1],inactive
same,max response,[2],4.54%
same,outcome,[3],inactive
same,outcome,[4],inactive [at 17.4 µM]
CC#CC(=O)N1CCC[C@H]1c1nc(-c2ccc(C(=O)Nc3ccccn3)cc2)c2c(N)nccn12,max response,[1],-0.695%
same,outcome,[2],inactive
same,max response,[3],-4.42%
CC1CCN(C(=O)CC#N)CC1N(C)c1ncnc2[nH]ccc12 (stereo not given),outcome,[1],inactive
same,outcome,[2],inactive
same,outcome,[4],inactive
O=C1NC(Cc2c[nH]c3ccccc23)C(=O)NC1Cc1c[nH]c2ccccc12 (stereo not given),outcome,[1],inactive
same,outcome,[2],inactive
same,max response,[3],-2.22%
same,outcome,[4],inactive
CCCCOC(=O)NC(=O)C1c2ccccc2Oc2ccccc21,outcome,[1],inactive
same,max response,[2],2.73%
same,max response,[3],-5.65%
same,outcome,[4],inactive
CNC(=O)c1ccccc1Nc1nc(Nc2ccc3c(c2OC)CCCC(N2CCN(CCO)CC2)C3)ncc1Cl (stereo not given),Potency,[1],5.17 µM (active)
same,Potency,[2],10.3 µM (active)
same,Potency,[3],9.2 µM (active)
same,Potency,[5],5.8 µM (active)
CC(O)/C=C/C1(O)C(C)C(O[C@@H]2O[C@H](CO)[C@@H](O)[C@H](O)[C@H]2O)C(O)CC1(C)C (stereo not given in full),outcome,[1],inactive
same,max response,[2],-3.24%
same,outcome,[3],inactive
same,outcome,[4],inactive [at 17.4 µM]
CNS(=O)(=O)CC1CCC(N(C)c2ncnc3[nH]ccc23)CC1 (stereo not given),max response,[1],-8.69%
same,max response,[2],-6.06%
same,max response,[3],-10.7%
COC(=O)C1=CO[C@@H](O[C@@H]2O[C@H](CO)[C@@H](O)[C@H](O)[C@H]2O)[C@@H]2C(CO)=CC[C@]12O,outcome,[1],inactive
same,max response,[2],9.91%
same,max response,[3],1.93%
same,outcome,[4],inactive [at 17.4 µM]
Cc1ccc([N+](=O)[O-])cc1S(=O)(=O)N(C)/N=C/c1cnc2ccc(Br)cn12,Potency,[1],0.103 µM (active)
same,Potency,[2],0.146 µM (active)
same,Potency,[3],0.461 µM (active)
CC1(C)CCCC2(C)C(C(=O)O)=CCC12 (stereo not given),max response,[2],-0.0594%
CC(C)(C)C(=O)CN1C(=O)[C@H](NC(=O)Nc2cccc(C(=O)O)c2)CN(C2CCCCC2)c2ccccc21,max response,[6],-3.07%
same,outcome,[2],inactive
same,max response,[3],1.3%
COc1cc(/C=C/C(=O)O[C@H]2[C@H](O)[C@@H](CO)O[C@@]2(CO)O[C@H]2O[C@H](CO)[C@@H](O)[C@H](O)[C@H]2O)ccc1O,max response,[6],-4.81%
same,max response,[2],1.78%
same,max response,[3],1.81%
C=C1OC2CC(C(=O)O)C=CC2NC1=O (stereo not given),max response,[2],3.04%
same,max response,[3],0.0418%
C=C[C@]1(C)C[C@H](O)[C@@H]2[C@H](OC(=O)[C@@H]2C)C1/C(C)=C/O[C@@H]1O[C@H](CO)[C@@H](O)[C@H](O)[C@H]1O (stereo not given in full),max response,[6],-9.44%
same,max response,[2],0.273%
same,max response,[3],-22.7%
COC(=O)c1cc(OC)c(O[C@@H]2O[C@@H](C)[C@H](O)[C@@H](O)[C@H]2O)c(OC)c1,max response,[6],-17.1%
same,max response,[2],4.85%
same,max response,[3],2.7%
CC(C)(C)NS(=O)(=O)c1cncc(-c2cc(F)c3nc(N)nn3c2)c1,max response,[6],-25.2%
same,outcome,[2],inactive
same,max response,[3],3.5%
